Assay outcomes from PubChem BioAssay.
MRP-1 activ: H69AR viability gain despite doxorubicin, primary screen, MRP-1 activator project, H69AR cells, CellTiter-Glo. 0.61% of 140,000 active. viability increase, % at 10 µM. viability rescue;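 active = viability gain under doxorubicin at or above a set limit, the compound median plus 3 SD, cut at about 4.7% in these data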;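 note: MRP-1 overexpressing cells given doxorubicin 25 µM after compound pretreatment; 18-22 h compound pretreatment then 72 h with doxorubicin before readout; 0% = doxorubicin-only wells and 100% = vehicle-treated cells without doxorubicin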
CYP2C19 activ: human CYP2C19 activators, primary screen, biochemical, luminescence | 96,000 tested, under 10 active | Cytochrome P450 2C19 (Homo sapiens), P33261 | AID 1025, 2008 | activation factor at 5 µM | recombinant CYP2C19, luciferin-H EGE luminescence; hits give high values; 0 = fully inhibited enzyme, 1 = untreated enzyme;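 active = activation factor of at least 2 at 5 µM in the primary screen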;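 note: 0 = wells with 2.5 mM tranylcypromine and 1 = vehicle-only wells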
Target sequence (P33261 whole entry, looked up): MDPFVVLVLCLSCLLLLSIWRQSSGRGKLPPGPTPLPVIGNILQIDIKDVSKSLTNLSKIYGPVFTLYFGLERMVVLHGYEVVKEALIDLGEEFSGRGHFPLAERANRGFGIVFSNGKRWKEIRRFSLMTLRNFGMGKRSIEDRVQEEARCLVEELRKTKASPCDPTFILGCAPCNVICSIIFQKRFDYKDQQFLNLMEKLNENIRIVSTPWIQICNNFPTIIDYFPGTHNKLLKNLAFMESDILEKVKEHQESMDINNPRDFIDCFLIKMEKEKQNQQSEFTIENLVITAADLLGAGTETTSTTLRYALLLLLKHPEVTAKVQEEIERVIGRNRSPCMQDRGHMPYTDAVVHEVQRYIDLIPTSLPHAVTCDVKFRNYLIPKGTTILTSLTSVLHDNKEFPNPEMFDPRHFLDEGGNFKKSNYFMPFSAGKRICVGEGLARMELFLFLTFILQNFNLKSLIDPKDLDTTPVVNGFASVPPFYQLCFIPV
CYP2C9 inhib: blockers of cytochrome P450 2C9 activity – biochemical, luminescence, ADME assay, primary screen | P11712 | CYP2C9 Supersomes, luciferin-H conversion | inhibition, % at 5 µM | 20% of 96,000 active;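 active = blocking of liver enzyme CYP2C9 beyond about 50% at 5 µM, limit read from the data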
MRP reversal: reversal of MRP1-mediated doxorubicin resistance, primary screen, H69AR cells, doxorubicin co-treatment. 0.04% of 85,000 active. differential viability (reversal), % at 10 µM. AID 602, 2007. H69AR cells + 2 uM doxorubicin, CellTiter-Glo, 72 h;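 active = viability drop by adding the cancer drug above about 55%, with treated viability meeting a 40% cutoff, limit read from the data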;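 note: viability without doxorubicin minus viability with 2 µM doxorubicin for each compound; larger differential means the compound sensitizes cells more to doxorubicin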
CYP2C19 inhib: blockers of cytochrome P450 2C19 activity – biochemical, luminescence, ADME assay, primary screen; 21% of 96,000 active; AID 778, 2007; CYP2C19 Supersomes, luciferin-H EGE luminescence, 30 min; inhibition, % at 5 µM; P33261;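 active = CYP2C19 inhibition above a set limit at 5 µM in the primary screen, cut at about 50% in these data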;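 note: plate controls were negative control wells for no effect and 2.5 mM tranylcypromine positive control for full effect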
CYP2C9 act: human CYP2C9 activators, primary screen, biochemical, luminescence; Cytochrome P450 2C9 (Homo sapiens), P11712; recombinant CYP2C9, luciferin-H conversion; hits give high values; factor 1 = untreated enzyme, 0 = blocked; activation factor at 5 µM; 1.4% of 96,000 active;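 active = activation factor of 2 or more for CYP2C9 at a 5 µM dose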;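 note: 0 = sulfaphenazole-blocked wells and 1 = vehicle-only wells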
* marks the source's active call; other numbers are inactive results; nt = no result shown. Most compounds without a hit are left out; they make up all but 21% or so of the library.

SMILES	MRP-1 activ	CYP2C19 activ	CYP2C9 inhib	MRP reversal	CYP2C19 inhib	CYP2C9 act
COc1cccc(C2=NOC(C(=O)NCCCn3ccnc3)C2)c1 (stereo unspecified)	-2	0	82*	8	95*	0.2
Cc1cccc(C)c1NC(=O)COc1cccc(/C=N/NC(=O)C(=O)NCc2ccccc2)c1	-6	1	3	nt	3	1
CCNC(=S)NNC(=O)c1cc(-c2ccc(OC)cc2)nc2ccccc12	-1	nt	nt	nt	nt	nt
C=CCn1c(Cc2cccs2)nnc1SCC(=O)c1cccc(Br)c1	-2	0.4	34	7	62*	0.7
Cc1nc2ccc(NC(=O)C3CCN(S(=O)(=O)c4cccs4)CC3)cc2s1	-1	0.8	47	16	16	0.5
CC(NC(=O)C1CCCN1S(=O)(=O)c1cccc2cccnc12)c1ccccc1 (stereo unspecified)	0	0.6	-85	6	36	1.8
CN(C(=O)COc1ccc(Cl)cc1Cl)c1nnc(C23CC4CC(CC(C4)C2)C3)s1	-4	nt	nt	nt	nt	nt
CCN(CC(=O)NC1CCS(=O)(=O)C1)S(=O)(=O)c1ccc(C)c(C)c1 (stereo unspecified)	-2	nt	nt	nt	nt	nt
COc1ccc(-c2noc(CSc3nc4sc(C)c(C)c4c(=O)n3-c3ccccc3)n2)cc1	-5	nt	nt	nt	nt	nt
CS(=O)(=O)N1N=C(c2ccccc2)CC1c1cccs1 (stereo unspecified)	-4	0.5	24	4	55*	0.8
CC(=O)Nc1ccc(S(=O)(=O)NCC(=O)OC(C)c2ccccc2Cl)cc1 (stereo unspecified)	-2	nt	nt	nt	nt	nt
Cc1[nH]c2ccccc2c1C(c1ccccn1)N1CCC(C(N)=O)CC1 (stereo unspecified)	-2	0.5	-6	-6	51*	1.1
CC(=O)N(NC(=O)c1ccc(C)cc1)C1CC(=O)N(c2ccccc2Cl)C1=O (stereo unspecified)	-2	nt	nt	nt	nt	nt
Cc1nnsc1NC(=O)OCCCl	-4	1	0	-3	-3	1
Cc1ccc(NCc2nnc(SCc3ccc(C#N)cc3)n2Cc2ccco2)c(C)c1	0	0.1	94*	-6	92*	0.1
CC(C)N(Cc1nc(-c2ccccc2)no1)C(=O)CN(C)S(=O)(=O)c1ccc(Br)cc1	-2	0.5	58*	7	52*	0.4
COC(=O)c1cc(NS(=O)(=O)c2ccc(NCc3cccnc3)c([N+](=O)[O-])c2)cc(C(=O)OC)c1	-1	nt	nt	nt	nt	nt
O=C1NC(Nc2nccs2)(C(F)(F)F)C(=O)N1CCc1ccccc1 (stereo unspecified)	0	0.1	85*	nt	89*	0.1
Cc1noc(/C=C/N(C)C)c1S(=O)(=O)N1CCCC(C(=O)NC2CCCCC2)C1 (stereo unspecified)	9.3*	0.9	44	-14	10	0.6
O=C(Nc1cccc(Oc2ccc3c(c2)C(=O)NC3=O)c1)c1cccs1	3	nt	nt	nt	nt	nt
O=C(COC(=O)c1cnccn1)c1ccc2c(c1)CCCC2	2	1	-28	7	0	1.3
NC(=S)NNC(=O)[C@@H]1CCCC[C@@H]1C(=O)O	1	nt	nt	nt	nt	nt
O=C(Nn1c(=S)[nH]c2ccccc2c1=O)c1ccncc1	-3	0.1	18	-4	85*	0.8
c1nc2nc3c(c(N4CCOCC4)n2n1)CCCC3	0	1	-3	2	1	1
COC(=O)c1sc(N2C(=O)C(=O)/C(=C(/O)c3ccccc3)C2c2ccco2)nc1C (stereo unspecified)	-2	nt	nt	nt	nt	nt
SMILES	MRP-1 activ	CYP2C19 activ	CYP2C9 inhib	MRP reversal	CYP2C19 inhib	CYP2C9 act
CC(=O)c1c(C(C)=O)c(C)n(C2CCCCC2)c1C	-2	nt	nt	10	nt	nt
CCOC(=O)C1CCCN(S(=O)(=O)c2ccc(Br)s2)C1 (stereo unspecified)	-1	0.2	26	15	83*	0.7
COc1cc2c(cc1NS(=O)(=O)N1CCCCC1)oc1ccccc12	1	0.3	-61	2	70*	1.6
COc1nc(Nc2ccc3c(c2)OCO3)nc(OC)n1	-2	0.5	68*	-2	49	0.3
CCCc1nc(N)sc1C(=O)OCC	-1	0.5	21	nt	55*	0.8
C=CCOC(=O)Nc1c(C(=O)OC)[nH]c2ccc(Cl)cc12	0	1	14	3	3	0.9
CCC(=O)Nc1ccc(NC(=O)CSc2nnnn2-c2cccnc2)cc1C	-2	1	5	nt	1	1
Cc1cc(N2CCC(C(=O)NCC3CC3)CC2)nc(-c2ccccc2)n1	-2	0.3	62*	4	73*	0.4
Fc1ccc(N2CCN(c3ncnc4c3nnn4Cc3ccccc3Cl)CC2)cc1	5.0*	nt	nt	-1	nt	nt
Cc1ccc(-n2cc(-c3ccccc3)c3c(NN4CCOCC4)ncnc32)cc1	0	nt	nt	nt	nt	nt
COc1ccc(NS(=O)(=O)c2cccc3nsnc23)cc1OC	0	0.2	17	19	82*	0.8
CCn1c(=O)cc(SCC(=O)NCc2ccc(C)o2)c2ccccc21	-4	0.7	-100	2	32	2*
Cc1ccc(NC(=O)c2cc(NC(=O)C3CC=CCC3C(=O)O)ccc2N2CCOCC2)cc1 (stereo unspecified)	-4	1.1	1	-4	-7	1
Cc1cc(N/C=C/C(=O)c2cccc3ccccc23)no1	-1	0.4	-33	-27	57*	1.3
CCOc1ccccc1C1CC(=O)Nc2cc(OC)c(OC)c(OC)c21 (stereo unspecified)	-2	0.9	-1	5	8	1
CCn1c(COc2ccc3c(c2)OCO3)nnc1SCC(=O)c1ccc(Cl)cc1	-5	1.1	51*	-23	-10	0.5
Cc1ccccc1C(=O)NC1CCN(C(=O)N(c2ccccc2)c2ccccc2)CC1	-3	0.9	58*	-19	13	0.4
Cc1ccc(-c2nc(CSCC(=O)NCCCN3CCOCC3)c(C)o2)cc1	0	0.9	11	1	11	0.9
Fc1ccc(-n2c(Cc3ccccc3)nnc2SCc2nc(-c3cccs3)no2)cc1	-1	0.6	74*	-2	44	0.3
COc1ccc(NC(=O)Nc2ccccc2OC)cc1	0	0.1	34	27	87*	0.7
COc1ccc(C(=O)Cn2nnc(-c3ccccc3NC(=O)c3ccco3)n2)cc1	-1	0.9	17	6	10	0.8
C=CCOc1ccc(/C=N/NC(=O)CN(c2cc(Cl)ccc2OC)S(=O)(=O)c2ccc(C)c([N+](=O)[O-])c2)cc1	-2	nt	nt	nt	nt	nt
Cc1cc(S(=O)(=O)NCCCN2CCOCC2)ccc1F	-2	0.7	-7	12	29	1.1
CCOc1nnnc2c1sc1nc(N3CCOCC3)c3c(c12)CCCC3	0	0.1	98*	7	94*	0
O=C1/C(=C/c2ccccc2)CCCc2ccccc21	-4	0.9	6	-11	15	0.9
COC(=O)c1cc(=O)n(CCc2ccc(OC)c(OC)c2)c(=Nc2ccc(F)c(Cl)c2)s1	-7	0.4	76*	0	57*	0.2
OC(CNCc1ccco1)Cn1c2ccccc2c2ccccc21 (stereo unspecified)	-2	0.4	32	-3	65*	0.7
